{"source": "PubChem BioAssay AID743135", "about": "(Broad Institute, 2013)", "note": "Records with an inconclusive call do not appear. Values without a mark were called inactive. Active and inactive are the calls of the source.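 The calls were made as follows: active = fitted drop in cell viability signal with half-maximal potency at most twice the top valid dose; inconclusive = flat fit with a 30 to 70% drop, or poor fit; inactive = opposite direction, flat within 30%, or potency beyond limit.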"}
{"assay": "HEK293T viability reduction – cell-based, ATP luminescence, dry powder, Set3, 50 µM top, cytotoxicity control, dose response (AID 743135)", "conditions": "CellTiter-Glo ATP luminescence, 72 h; series mostly up to 50 µM"}
{"smiles": "Cc1c(C(=O)O)sc2nc(/C=C/c3ccc4[nH]ccc4c3)[nH]c(=O)c12", "outcome": "inactive"}
{"smiles": "Cc1c(C(=O)O)sc2nc(/C=C/c3cccnc3)[nH]c(=O)c12", "outcome": "inactive"}
{"smiles": "Cc1c(C(=O)O)sc2nc(/C=C/c3cc4ccccc4cn3)[nH]c(=O)c12", "outcome": "inactive"}
{"smiles": "Cc1c(C(=O)O)sc2nc(/C=C/c3ccnc4ccccc34)[nH]c(=O)c12", "outcome": "inactive"}
{"smiles": "Cc1c(C(=O)O)sc2nc(/C=C/c3ccc4cc[nH]c4c3)[nH]c(=O)c12", "outcome": "inactive"}
{"smiles": "Cc1c(C(=O)O)sc2nc(/C=C/c3cccc(N4CCOCC4)n3)[nH]c(=O)c12", "outcome": "inactive"}
{"smiles": "Cc1c(C(=O)O)sc2nc(/C=C/c3cnc4ccccc4c3)[nH]c(=O)c12", "outcome": "inactive"}
{"smiles": "Cc1c(C(=O)O)sc2nc(/C=C/c3ccc4ccccc4c3)[nH]c(=O)c12", "outcome": "inactive"}
{"smiles": "Cc1c(C(=O)O)sc2nc(/C=C/c3ccccn3)[nH]c(=O)c12", "outcome": "inactive"}
{"smiles": "Cc1c(C(=O)O)sc2nc(/C=C/c3cccc(C(=O)O)c3)[nH]c(=O)c12", "outcome": "inactive"}
{"smiles": "Cc1c(C(=O)O)sc2nc(/C=C/c3cccc(N)c3)[nH]c(=O)c12", "outcome": "inactive"}
{"smiles": "Cc1c(C(=O)O)sc2nc(/C=C/c3cccc(N4CCNCC4)c3)[nH]c(=O)c12", "outcome": "inactive"}
{"smiles": "Cc1c(C(=O)O)sc2nc(/C=C/c3cccc(OC(F)(F)F)c3)[nH]c(=O)c12", "outcome": "inactive"}
{"smiles": "COc1cccc(/C=C/c2nc3sc(C(=O)O)c(C)c3c(=O)[nH]2)c1", "outcome": "inactive"}
{"smiles": "Cc1c(C(=O)O)sc2nc(/C=C/c3ccccc3)[nH]c(=O)c12", "outcome": "inactive"}
{"smiles": "Cc1c(C(=O)O)sc2nc(/C=C/c3cccnc3N)[nH]c(=O)c12", "activity change, negative = cytotoxicity": "-17.4% [at 12 µM]"}
{"smiles": "Cc1c(C(=O)O)sc2nc(/C=C/C=C/c3ccccc3)[nH]c(=O)c12", "outcome": "inactive"}
{"smiles": "Cc1c(C(=O)O)sc2nc(/C=C/c3cccc(=O)[nH]3)[nH]c(=O)c12", "outcome": "inactive"}
{"smiles": "Cc1c(C(=O)O)sc2nc(/C=C/c3cccc(F)c3)[nH]c(=O)c12", "outcome": "inactive"}
{"smiles": "Cc1c(C(=O)O)sc2nc(/C=C/c3ccc(O)cn3)[nH]c(=O)c12", "activity change, negative = cytotoxicity": "6.21% [at 1.2 µM]"}
{"smiles": "Cc1c(C(=O)O)sc2nc(/C=C/c3ccc4[nH]ccc4n3)[nH]c(=O)c12", "activity change, negative = cytotoxicity": "-5.92% [at 12 µM]"}
{"smiles": "Cc1c(C(=O)O)sc2nc(/C=C/C3CC3)[nH]c(=O)c12", "outcome": "inactive"}
{"smiles": "Cc1c(C(=O)O)sc2nc(/C=C/c3cccc(C(N)=O)c3)[nH]c(=O)c12", "outcome": "inactive"}
{"smiles": "Cc1c(C(=O)O)sc2nc(/C=C/c3cccc(C(F)(F)F)c3)[nH]c(=O)c12", "outcome": "inactive"}
{"smiles": "Cc1c(C(=O)O)sc2nc(/C=C/c3cccc(O)c3)[nH]c(=O)c12", "outcome": "inactive"}
{"smiles": "Cc1c(C(=O)O)sc2nc(/C=C/c3ccccc3O)[nH]c(=O)c12", "outcome": "inactive"}
{"smiles": "Cc1c(C(=O)O)sc2nc(/C=C/c3ccc(N)nc3)[nH]c(=O)c12", "outcome": "inactive"}
{"smiles": "Cc1c(C(=O)O)sc2nc(CCc3cccc(O)c3)[nH]c(=O)c12", "outcome": "inactive"}
{"smiles": "Cc1c(C(=O)O)sc2nc(/C=C/c3cccc([N+](=O)[O-])c3)[nH]c(=O)c12", "outcome": "inactive"}
